Screens: PubChem, National Center for Advancing Translational Sciences (NCATS)
KB-V1 cytotox – kills drug-selected multidrug resistant KB-V1 cells; KB-V1 MDR cells viability, CellTiter-Glo, 72 h; Potency, µM (doses to about 46.1 µM), most hits filed as cytotoxic; 3.4% of 400,000 active; also: nearly all actives have a fitted effect of over 60% in size
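Following 72 h at 37 degrees C with compound, KB-V1 cell viability was read by CellTiter-Glo luminescence, medium being phenol-red-free DMEM plus 10% FBS; concentration-response parameters came from normalized, curve-fitted qHTS data.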
HT1080NT lethal – kills 2HG-producing HT-1080-NT fibrosarcoma cells; 1.6% of 360,000 active; HT-1080-NT fibrosarcoma viability, CellTiter-Glo ATP luminescence, 48 h; Potency, µM (titrated, usually from 46.1 µM), inactives show at the top dose activity, negative = less viability, most hits filed as cytotoxic;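 also: NT is the 2HG producing partner of a matched IDH1 knockdown line; 0% = DMSO-treated cells and -100% = media-only wells without cells; nearly all actives have a fitted effect of over 55% in size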
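A 48-hour cytotoxicity screen used HT-1080-NT cells plated 2 hours before compound delivery. ATP-based CellTiter-Glo luminescence measured viability, normalized to DMSO and no-cell controls.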
DT40 TDP1 CPT – growth inhibition of DT40 Tdp1-/-;hTDP1 cells with camptothecin (screen for TDP1 inhibitors); chicken DT40 Tdp1-/-;hTDP1 cells + 20 nM CPT, ATP luminescence, 48 h; Potency, µM (highest dose often 46.2 µM), inactives show top-dose activity change, negative = growth inhibition, hits mostly inhibitors; 12% of 420,000 active; AID 686979; also: nearly all actives have a fitted effect of over 55% in size
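Chicken DT40 Tdp1-/- cells complemented with human TDP1, 400 cells/well, exposed to compounds plus 20 nM camptothecin for at least 48 h at 37 C; viability read as ATP content by CellTiter-Glo luminescence.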
KB-3-1 tox – kills parental KB-3-1 adenocarcinoma cells; 1.4% of 400,000 active; Potency, µM (highest dose often 46.1 µM), actives largely listed as cytotoxic; AID 1347075; KB-3-1 viability, CellTiter-Glo ATP luminescence, 72 h; also: nearly all actives have a fitted effect of over 60% in size
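Cells are dispensed, compounds pinned in, plates held at 37 °C for 72 h, then CellTiter-Glo is added and luminescence read after 10 minutes. Cell line: parental KB-3-1 in phenol-red-free DMEM, 10% FBS.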
HT1080 IDH1KD tx – HT-1080 IDH1 knockdown cell toxicity (counter line) | HT-1080 IDH1 knockdown viability, ATP luminescence, 48 h | Potency, µM (top dose mostly 46.1 µM), without a hit: at the highest dose activity, negative = toxicity, hits mostly cytotoxic | 2% of 360,000 active;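 also: 0% = DMSO wells and -100% = cell-free medium wells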
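% activity derives from luminescence (CellTiter-Glo), normalised to DMSO and no-cell wells. HT-1080-IDH1KD cells, 750/well, had 48 h compound exposure at 37 °C.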
TDP1 cell noCPT – qHTS for Inhibitors of human tyrosyl-DNA phosphodiesterase 1 (TDP1): qHTS in cells in absence of CPT. DT40 Tdp1-/- hTDP1 cells, no CPT, ATP luminescence, 48 h. Potency, µM (highest dose often 46.2 µM), inactives show top-dose activity change, negative = growth inhibition, most hits filed as inhibitors. 15% of 420,000 active. AID 686978, 2013; also: nearly all actives have a fitted effect of over 55% in size
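Cells were dispensed at 400 per well, compounds added by pin tool, plates incubated ≥48 hr at 37 °C, then CellTiter-Glo added for 30 min at room temperature before luminescence reading. Line: DT40 Tdp1-/- complemented with hTDP1; camptothecin omitted.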
* = called active by the depositor; i = inactive; ? = inconclusive; nt = no result given; [ ] = another dose, or the depositor's remark. A selection: hits, their analogues and other compounds. The true share with any hit is near 19%. Calls follow the shape of the dose curve; as a rule, active = well fitted curve in the direction sought with a large enough effect; inconclusive = small, poorly fitted or top-dose-only effect, or another doubt; inactive = no such curve, though single readings can be large; an effect the other way counts as inactive or inconclusive. Unless noted, % is scaled to controls: 0 for no effect and ±100 for the full control effect; potency is read from the fitted curve at half-maximal effect.

SMILES	KB-V1 cytotox	HT1080NT lethal	DT40 TDP1 CPT	KB-3-1 tox	HT1080 IDH1KD tx	TDP1 cell noCPT
CC(=O)Nc1ccc2c(c1)OCO2	i	15%	25%	i	16%	-2%
O=C(NCCc1nc2ccccc2n1CCCOc1ccc2ccccc2c1)C1CCCCC1	i	nt	?	i	nt	11µM*
CCN(C[C@H]1N[C@@](CC)(C(=O)OC)[C@H]2C(=O)N(C)C(=O)[C@@H]12)S(=O)(=O)c1ccc(C(C)(C)C)cc1	i	-4%	?	i	-9%	?
Cc1ccc(N2CC(C(=O)Nc3ccc(Br)cc3)CC2=O)cc1 (centres undefined)	?	nt	-30%	i	nt	-28%
CCOc1ccc(CCNc2ncnc3onc(-c4ccc(F)cc4)c23)cc1OCC	2.6µM*	nt	?	i	nt	23µM*
COc1cccc(NC(=O)C(Cc2ccccc2)NS(=O)(=O)c2ccc3c(c2)c(=O)n(C)c(=O)n3C)c1 (centres undefined)	?	nt	-20%	i	nt	?
COC(=O)C1=C(C)N(C(C)C)C(=O)C1(NC(=O)c1ccc(C(C)(C)C)cc1)C(F)(F)F (centres undefined)	i	nt	?	i	nt	?
Oc1cccc(NC(=S)N=Nc2c(O)[nH]c3ccc(Br)cc23)c1	i	?	?	?	21µM*	?
COc1cc(C(=O)NC(=S)Nc2nccs2)cc(OC)c1OC	i	5%	?	i	5%	21µM*
CCn1c(-c2ccc(-c3ccccc3)cc2)c[nH]c1=S	?	-3%	?	?	-20%	?
C[C@H](NC(=O)OC(C)(C)C)C(=O)c1ccco1	i	nt	-2%	i	nt	-4%
Cn1c(SCc2nc(-c3ccc(Cl)cc3)no2)nnc1-c1cccs1	i	-1%	?	?	0%	16µM*
Cc1ccc(-c2noc(-c3ccc(N4CCOCC4)c([N+](=O)[O-])c3)n2)cc1	i	nt	-14%	i	nt	21µM*
COc1ccc2c(C)c(CC(=O)NCCc3ccccc3)c(=O)oc2c1OC	i	nt	0%	i	nt	-14%
O=c1c2ccccc2nc(/C=C/c2cccc(Br)c2)n1CCCO	i	?	?	i	?	13µM*
Cc1cccc(Cn2c(NC3CCCC3)nc3c2c(=O)[nH]c(=O)n3C)c1	i	-5%	?	i	-8%	23µM*
Cc1cccc(NC(=S)NC(=O)c2cc(-c3ccccc3)nc3ccccc23)c1	i	-3%	20µM*	i	-2%	?
Cc1nn(-c2ccccc2)c2c1C(c1ccc([N+](=O)[O-])cc1)C(C#N)=C(N)O2 (centres undefined)	i	-4%	15µM*	i	0%	?
CN(CC(=O)Nc1ccccc1Cl)C(=O)COC(=O)c1ccc([N+](=O)[O-])s1	i	-2%	?	i	-8%	-11%
C=CCn1c(-c2ccc(Cl)cc2)c[nH]c1=S	23µM*	0%	-13%	21µM*	-8%	?
Cc1cc(Cl)ccc1NS(=O)(=O)c1c(C(=O)N2CCC(C)CC2)c(C)n(C)c1C	nt	nt	?	nt	nt	16µM*
CN(C)C(=S)Nc1nc2ccccc2s1	i	-6%	3.7µM*	?	-9%	2.6µM*
CC(C)(C)n1nnnc1C(c1cccs1)N1CCN(C/C=C/c2ccccc2)CC1 (centres undefined)	?	-3%	?	?	-9%	?
CCCCN1C(=O)C(CC(=O)NC(c2ccccc2)c2ccccc2)CC(C(=O)N(CC)CC)=C1C (centres undefined)	?	-11%	18µM*	i	-9%	21µM*
CN(C)Cc1cc2ccccc2c2c1COC2	i	-1%	-7%	i	-6%	?
SMILES	KB-V1 cytotox	HT1080NT lethal	DT40 TDP1 CPT	KB-3-1 tox	HT1080 IDH1KD tx	TDP1 cell noCPT
COc1cc(NC(=O)c2nc3ccccc3n(C)c2=O)cc(OC)c1OC	?	nt	-28%	i	nt	?
CC(C)Cc1ccc(CN2CCCC(NC(=O)c3ccnn3C)C2)cc1 (centres undefined)	nt	-13%	18µM*	nt	-19%	23µM*
Cc1ccc(Cn2c(CNS(=O)(=O)c3ccc(F)c(Cl)c3)nc3cccnc32)cc1	nt	nt	-15%	nt	nt	-37%
Cc1cc(NC(=O)c2cccc3c2C(=O)N(C2CCCCC2)C3)ccc1Br	i	0%	2%	i	17%	17%
COc1ccc(CC2(CO)CCN(Cc3cccc4nccnc34)CC2)cc1	i	1%	2%	i	13%	-28%
Cc1ccc(-c2cc3ncc4c(n3n2)-c2ccccc2OC4)cc1	i	nt	-24%	i	nt	-30%
COC(=O)c1cccc(-n2c(CCC(=O)O)ccc2-c2ccc(OC)cc2)c1	?	nt	15µM*	?	nt	15µM*
O=C(CCc1ccc(S(=O)(=O)N2CCOCC2)cc1)Nc1nc(COc2ccccc2)cs1	2.9µM*	?	15µM*	5.2µM*	?	?
COc1ccc(Nc2ncnc3c2cnn3Cc2ccccc2)cc1OC	18µM*	?	?	i	?	?
COc1cc2c(cc1OC)C(C)N(C(=O)c1cccc([N+](=O)[O-])c1)CC2 (centres undefined)	?	-9%	?	i	-27%	?
